Assay outcomes deposited in PubChem BioAssay by The Scripps Research Institute Molecular Screening Center.
This is a sample that favours compounds with a hit; in the whole collection about 3.5% have one here.
GPR151 ag = activators of human GPR151, primary screen, cell-based, PathHunter beta-arrestin, luminescence | G-protein coupled receptor 151 (Homo sapiens), Q8TDV0 | PathHunter beta-arrestin GPR151 cells | activation, % at 11.2 µM | 1% of 650,000 active; in the data active = activation above about 4.9%;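 also: 0% = median of compound wells and 100% = cells with positive control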
FBW7 act = FBW7 E3 ligase activators, primary screen, biochemical, AlphaScreen, human. 0.13% of 650,000 active. normalized activity (activation), % at 26.1 µM. AlphaScreen FBW7–phospho-cyclin E peptide binding, activator screen. F-box/WD repeat-containing protein 7 (Homo sapiens), Q969H0; in the data active = normalized activity above about 1.9%;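 also: purified mutant Fbw7 with reduced substrate affinity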
MITF primary = MITF inhibitors, primary screen, biochemical, AlphaScreen, human | inhibition, % at 2.6 µM | 0.91% of 650,000 active | AlphaScreen MITF homodimerization, bead proximity signal | AID 1259374, 2018; in the data active = inhibition above about 50%;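 also: 0% = vehicle wells with protein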
TEAD-YAP block = TEAD-YAP interaction inhibition, primary screen, TEAD-YAP interaction inhibitor project, luminescence, HEK-TIYL cells | inhibition, % at 9.12 µM | 1.4% of 640,000 active | AID 1259422, 2018 | TEAD-Gal4/YAP UAS-luciferase luminescence; in the data active = inhibition above about 32%;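 also: 0% = median of test compound wells and 100% = reference inhibitor wells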
GPR151 conf act = GPR151 activators, triplicate retest, confirmation, cell-based, PathHunter beta-arrestin, luminescence; shares compounds with GPR151 ag; GPR151 PathHunter beta-arrestin cells, 90 min; % of EA-reagent control over plate median; activation, % at 11.2 µM; 6,700 tested, under 10 active;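 active = mean percent activation across replicates above the confirmation screen cutoff of 4.91%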
GPR119 ag = GPR119 activators in beta-arrestin cells, counter-screen for GPR151 activator project, cell-based, PathHunter beta-arrestin, luminescence, triplicate; shares compounds with GPR151 ag; 90 min; 0 = compound-well median, 100 = enzyme-acceptor control; activation, % at 11.2 µM; 0.3% of 6,700 active; AID 1508611, 2020;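 active = mean percent activation in the counterscreen above 29.09%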;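 also: counterscreen on off-target GPR119 to flag nonselective hits from the GPR151 activator screen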
Target sequence (Q8TDV5 whole entry, looked up): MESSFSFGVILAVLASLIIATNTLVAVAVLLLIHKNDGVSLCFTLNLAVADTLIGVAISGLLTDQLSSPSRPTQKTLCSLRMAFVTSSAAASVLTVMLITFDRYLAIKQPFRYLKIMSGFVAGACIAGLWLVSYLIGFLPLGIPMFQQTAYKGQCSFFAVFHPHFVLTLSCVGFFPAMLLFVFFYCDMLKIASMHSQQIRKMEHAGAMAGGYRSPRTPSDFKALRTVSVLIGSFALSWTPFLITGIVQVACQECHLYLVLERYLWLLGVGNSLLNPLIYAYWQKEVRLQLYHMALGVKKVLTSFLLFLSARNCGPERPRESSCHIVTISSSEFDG
* marks the source's active call; other numbers are inactive results.

Results for O=C(Nc1ccc2c(c1)OCO2)C1CC12CCN(C(=O)c1ccc(-c3ccco3)cc1)CC2 (centres undefined) ?
GPR151 ag: 5.5*; FBW7 act: -0.2; MITF primary: -1.1; TEAD-YAP block: 4.7; GPR151 conf act: -0.8; GPR119 ag: -0.4

Results for COCCNC(=O)Cn1ncc2cccn2c1=O ?
GPR151 ag: -1.7; FBW7 act: 0.1; MITF primary: 6.4; TEAD-YAP block: -3.7

What do the screens show for `CCc1ccc(NC(=O)CSc2nc3ccccc3c(=O)n2CCc2ccccc2)cc1`?
GPR151 ag: 5.8*; FBW7 act: -0.1; MITF primary: -5.5; TEAD-YAP block: -2.0; GPR151 conf act: -1.3; GPR119 ag: -11.8

Results for COc1ccccc1N1CCN(S(=O)(=O)c2ccc(Br)cc2C)CC1 ?
GPR151 ag: 8.5*; FBW7 act: -0.1; MITF primary: -17.4; TEAD-YAP block: -6.5; GPR151 conf act: 0.3; GPR119 ag: -7.3

What do the screens show for `COc1cccc(-c2nnc3n2N=C(c2cccc([N+](=O)[O-])c2)CS3)c1`?
GPR151 ag: 12.8*; FBW7 act: 0.0; MITF primary: -7.4; TEAD-YAP block: 15.9; GPR151 conf act: -0.7; GPR119 ag: -8.6

What do the screens show for `COc1ccc(S(=O)(=O)N2CCC(N3CCCCC3)CC2)cc1OC`?
GPR151 ag: 6.3*; FBW7 act: 0.0; MITF primary: -8.3; TEAD-YAP block: -1.9; GPR151 conf act: -0.8; GPR119 ag: -14.2

What do the screens show for `CC1=CCC2(C(=O)OC(C)(C)OC2=O)C(c2ccc(Cl)cc2)C1` (centres undefined)?
GPR151 ag: -1.5; FBW7 act: 0.1; MITF primary: 5.6; TEAD-YAP block: 18.8

Results for CCCOC(=O)C1=C(C)NC2=C(C(=O)CC(c3ccc(OC)c(OC)c3)C2)C1c1ccccc1C (centres undefined) ?
GPR151 ag: 0.9; FBW7 act: 0.2; MITF primary: -6.8; TEAD-YAP block: -0.2

What do the screens show for `CC(C)CCN1CCNC(=O)C1CC(=O)N(C)CCc1cnn(C)c1` (centres undefined)?
GPR151 ag: 5.6*; FBW7 act: 0.1; MITF primary: 18.2; TEAD-YAP block: -2.9; GPR151 conf act: -0.3; GPR119 ag: 5.9

What do the screens show for `O=C(OCC#CCSc1ccc2ccccc2c1)c1ccc([N+](=O)[O-])cc1`?
GPR151 ag: 1.1; FBW7 act: -0.3; MITF primary: 5.2; TEAD-YAP block: -10.4

What do the screens show for `CCC(C)c1ccccc1OCCN1CCNCC1` (centres undefined)?
GPR151 ag: -0.9; FBW7 act: -0.1; MITF primary: 40.4; TEAD-YAP block: -6.2

What do the screens show for `COc1ccc(N2C(=O)CC(N(CCc3ccccc3)C(C)=O)C2=O)cc1` (centres undefined)?
GPR151 ag: -0.9; FBW7 act: 0.1; MITF primary: 3.5; TEAD-YAP block: 5.1

Results for CC(=O)N1CCN(Cc2ccccc2Br)CC1 ?
GPR151 ag: 7.9*; FBW7 act: -0.2; MITF primary: 7.5; TEAD-YAP block: -2.9; GPR151 conf act: 0.6; GPR119 ag: 1.3

Results for Fc1ccc(N=c2scc(-c3ccc(Cl)cc3)n2Cc2ccc3c(c2)OCO3)cc1 ?
GPR151 ag: 1.4; FBW7 act: 0.0; MITF primary: 1.9; TEAD-YAP block: 18.0

Results for COC(CN1C(=O)C(=O)/C(=C(/O)c2ccccc2)C1c1cccnc1)OC (centres undefined) ?
GPR151 ag: 5.9*; FBW7 act: -0.1; MITF primary: 0.0; TEAD-YAP block: 4.4; GPR151 conf act: 0.8; GPR119 ag: 4.4

Results for CCCNC(=O)c1cc(NCC)nc2ccccc12 ?
GPR151 ag: 5.2*; FBW7 act: -0.1; MITF primary: -4.6; TEAD-YAP block: -4.9; GPR151 conf act: 0.9; GPR119 ag: -0.5

How did O=C(COc1ccc(S(=O)(=O)N2CCCCC2)cc1)NC1CC1 do in these assays?
GPR151 ag: -0.6; FBW7 act: 0.1; MITF primary: -1.6; TEAD-YAP block: -2.0

What do the screens show for `O=C(CCN1C(=O)c2ccccc2C1=O)NNC(=O)c1cccc([N+](=O)[O-])c1`?
GPR151 ag: 0.9; FBW7 act: -0.1; MITF primary: -4.4; TEAD-YAP block: -1.5

How did O=C(CCc1ccccc1)Nc1cc(Cl)ccc1Cl do in these assays?
GPR151 ag: -0.9; FBW7 act: 0.2; MITF primary: 5.8; TEAD-YAP block: -7.5

How did Nc1nc(NCc2nc3ccccc3[nH]2)cc(-c2csc3ccccc23)n1 do in these assays?
GPR151 ag: 5.6*; FBW7 act: 0.0; MITF primary: -6.7; TEAD-YAP block: -11.7; GPR151 conf act: 0.4; GPR119 ag: -2.3

What do the screens show for `O=C(c1ccco1)N1CCN(Cc2nc3scc(-c4cccs4)c3c(=O)[nH]2)CC1`?
GPR151 ag: -2.5; FBW7 act: 0.0; MITF primary: -10.3; TEAD-YAP block: -10.0

How did O=C(NCc1ccco1)c1cc2cc(Cl)ccc2oc1=O do in these assays?
GPR151 ag: 0.8; FBW7 act: -0.1; MITF primary: 5.8; TEAD-YAP block: 18.9

What do the screens show for `c1ccc(CNc2nc(-c3ccc(N4CCOCC4)nc3)nc3c2ncn3-c2ccccc2)cc1`?
GPR151 ag: 5.5*; FBW7 act: 0.1; MITF primary: -6.4; TEAD-YAP block: -0.8; GPR151 conf act: 0.7; GPR119 ag: -0.7

How did CCc1ccc(NC(=O)CSc2nc3ccccc3c(=O)n2CCc2ccc(OC)c(OC)c2)cc1 do in these assays?
GPR151 ag: 0.3; FBW7 act: 0.0; MITF primary: -7.6; TEAD-YAP block: -0.8

What do the screens show for `O=S(=O)(Nc1ccc2c(c1)OCCO2)c1ccc(Cl)cc1`?
GPR151 ag: -0.5; FBW7 act: 0.0; MITF primary: 5.1; TEAD-YAP block: -7.8

Results for Cc1cc(NC(=O)C(N)=O)ccc1Br ?
GPR151 ag: 5.0*; FBW7 act: 0.0; MITF primary: 3.1; TEAD-YAP block: 3.6; GPR151 conf act: -0.2; GPR119 ag: 4.0

How did O=C1CCCC1Sc1nnnn1-c1ccc(Cl)cc1 (centres undefined) do in these assays?
GPR151 ag: -0.5; FBW7 act: 0.2; MITF primary: 14.3; TEAD-YAP block: -2.5

What do the screens show for `CSCCNCc1c(C(=O)N2CCCCC2)nc2c(C)cccn12`?
GPR151 ag: 9.0*; FBW7 act: 0.0; MITF primary: 4.9; TEAD-YAP block: -1.3; GPR151 conf act: 0.3; GPR119 ag: 2.8
